According to PubChem BioAssay (NCATS):
Where “and” joins values, the source holds several entries; their conditions need not be identical. Equal values may be shown once. Records with an inconclusive call do not appear. Calls of active or inactive are those of the source. Unless noted, calls follow the shape of the dose curve; as a rule, active = well fitted curve in the direction sought with a large enough effect; inconclusive = small, poorly fitted or top-dose-only effect, or another doubt; inactive = no such curve, though single readings can be large; an effect the other way counts as inactive or inconclusive.

Legend:
[1] = molecular target: Phospholipid hydroperoxide glutathione peroxidase GPX4 (Homo sapiens) (UniProt P36969); experiment: Primary qHTS Assay for Inhibitors of Recombinant Selenoprotein Glutathione Peroxidase 4 (GPX4) (AID 1845192); also: nearly all actives have a fitted effect of over 65% in size; also: potency is read from the fitted curve at half-maximal effect
Phospholipid hydroperoxide glutathione peroxidase GPX4 (Homo sapiens), sequence (P36969 whole entry, looked up): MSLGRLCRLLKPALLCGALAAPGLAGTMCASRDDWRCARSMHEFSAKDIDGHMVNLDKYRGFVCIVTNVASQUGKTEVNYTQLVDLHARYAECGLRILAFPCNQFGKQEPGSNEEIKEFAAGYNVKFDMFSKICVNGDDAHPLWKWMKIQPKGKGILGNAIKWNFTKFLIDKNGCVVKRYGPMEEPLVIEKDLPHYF
In short: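 Steps: GPX4 plus compound, 30 min RT; add GR/GSH/NADPH master mix; start with cumene hydroperoxide; read 340/450 nm fluorescence at 0 and 15 min. Finals were 200 nM GPX4, 1 mM GSH, 0.5 mM CHP, 0.5 mM NADPH, 100 nM GR.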

[2] = qHTS drug screen for cell cycle checkpoint inhibitors in PARPi-resistant BRCA-mutant ovarian cancer cell lines. (AID 1963452; calls by dose curve; also: potency is read from the fitted curve at half-maximal effect); conditions: PEO1/OlaR viability, CellTiter-Glo luminescence, 96 h; for Z-AUC: stronger effect = lower value
In short: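 PEO1, PEO4 and PEO1/OlaR ovarian cancer cells, 600 per well, exposed 96 h at 37C to a dilution series. Viability read by CellTiter-Glo luminescence, normalized to DMSO and empty wells; activity summarized as Z-AUC.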

[3] = Cell Viability - BJ (AID 421; calls by dose curve;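 also: potency is read from the fitted curve at half-maximal effect; cells exposed to compound for 40 hours at 37 °C before readout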); conditions: BJ fibroblast viability, qHTS
In short: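 Cytotoxicity as drop in intracellular ATP (CellTiter-Glo, 20 min RT) after 40 hr compound exposure of BJ fibroblasts at 37 °C. Titrations scaled between DMSO and 100 uM tamoxifen, Hill-fitted for AC50.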

[4] = Cell Viability - MRC5 (AID 434; calls by dose curve;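 also: potency is read from the fitted curve at half-maximal effect; cells exposed to compound for 40 hours at 37 °C; potency reflects cytotoxicity seen as loss of intracellular ATP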); conditions: MRC5 lung fibroblast viability, qHTS
In short: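 ATP luminescence read-out (CellTiter-Glo, 20 min RT) after 40 hr, 37 °C compound exposure of 1500 MRC5 cells/well. Data normalized to DMSO (basal) and 100 uM tamoxifen (100% inhibition); AC50 from standard Hill equation.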

[5] = Cell Viability - SK-N-SH (AID 435; calls by dose curve; also: potency is read from the fitted curve at half-maximal effect); conditions: SK-N-SH neuroblastoma cell viability qHTS
In short: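 qHTS cytotoxicity: CellTiter-Glo ATP luminescence after 40 h compound exposure of human neuroblastoma SK-N-SH cells at 37 °C. AC50 derived by Hill-equation fitting, with DMSO as basal and 100 uM tamoxifen as full inhibition.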

[6] = molecular target: Mitogen-activated protein kinase 10 (Mus musculus) (UniProt Q61831); experiment: JNK3 AlphaScreen Assay (AID 530; active = well fitted curve in either direction with a large enough effect, not every such curve was filed as active;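 also: kinase came from lysate of stimulated human HepG2 cells; signal reports phosphorylation of biotinylated GST-cJun 1-79 at Ser73 with 10 µM ATP; % is scaled to controls: 0 for no effect and ±100 for the full control effect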)
In short: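 Activity was read by AlphaScreen after JNK3-containing HepG2 lysate (cytokine pre-activated) phosphorylated biotinylated GST-cJun with 10 uM ATP at room temperature. Phospho-Ser73 cJun antibody with Protein-A acceptor beads provided detection.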

[7] = Cell Viability - Mesenchymal (AID 546); conditions: mesenchymal cells viability, qHTS; activity change, negative = cytotoxicity: at 91.7 µM (top of the series);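 also: cells exposed to compound for 40 hours before reading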; also: potency is read from the fitted curve at half-maximal effect;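 as to activity change, negative = cytotoxicity: 0% = DMSO only and -100% = 100 µM tamoxifen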
In short: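 Human renal mesenchymal cells (glomerulus-derived), 1000 cells/well, 5 hr 37 °C pre-incubation; compound 40 hr, 37 °C; CellTiter-Glo, 20 min RT; luminescence; AC50 via Hill equation.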

[8] = molecular target: Cytochrome P450 3A4 (Homo sapiens) (UniProt P08684); experiment: qHTS Assay for Inhibitors and Substrates of Cytochrome P450 3A4 (AID 884); also: % is scaled to controls: 0 for no effect and ±100 for the full control effect; nearly all actives have a fitted effect of over 50% in size
Cytochrome P450 3A4 (Homo sapiens), sequence (P08684 whole entry, looked up): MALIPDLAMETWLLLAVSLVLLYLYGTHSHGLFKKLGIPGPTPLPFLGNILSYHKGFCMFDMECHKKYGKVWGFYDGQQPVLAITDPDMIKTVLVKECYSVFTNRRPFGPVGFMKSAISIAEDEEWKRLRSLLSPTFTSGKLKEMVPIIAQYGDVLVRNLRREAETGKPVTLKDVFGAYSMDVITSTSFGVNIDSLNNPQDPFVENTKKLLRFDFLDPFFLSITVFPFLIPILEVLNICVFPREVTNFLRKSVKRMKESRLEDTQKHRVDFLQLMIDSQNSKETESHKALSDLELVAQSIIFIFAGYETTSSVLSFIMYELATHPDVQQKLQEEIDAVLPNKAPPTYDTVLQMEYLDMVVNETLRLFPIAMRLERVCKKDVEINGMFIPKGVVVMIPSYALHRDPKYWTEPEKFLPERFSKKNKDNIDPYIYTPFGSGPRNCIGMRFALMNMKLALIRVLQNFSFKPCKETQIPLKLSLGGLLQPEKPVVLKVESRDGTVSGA
In short: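 Luminescent readout of luciferin produced by CYP3A4 (20 nM) dealkylation of Luciferin-PPXE, 25 uM (its KM). NADPH-driven reaction ran 60 min at RT after 10 min compound preincubation; data scaled to 57 uM ketoconazole as 100% inhibition.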

[9] = qHTS Assay for Identification of Small Molecule Inducers of Hypoxia Response (AID 2120; active = well fitted curve in the direction sought with a large enough effect in the signal ratio, with a control signal flat, not every such curve was filed as active; the % refers to the signal ratio; also: 0% is about no effect)
In short: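 Cell-based qHTS for reporter induction: hypoxia response element controlled beta-lactamase in ME-180 cells. Compounds incubated 17 h at 37 degrees C; activity from blue/green (460/530 nm) ratio, inducers ranked by AC50.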

[10] = molecular target: Thyroid hormone receptor beta (Homo sapiens) (UniProt P10828); experiment: qHTS assay for small molecule agonists of thyroid hormone receptor beta signaling (AID 588545; calls by dose curve)
Thyroid hormone receptor beta (Homo sapiens), sequence (P10828 whole entry, looked up): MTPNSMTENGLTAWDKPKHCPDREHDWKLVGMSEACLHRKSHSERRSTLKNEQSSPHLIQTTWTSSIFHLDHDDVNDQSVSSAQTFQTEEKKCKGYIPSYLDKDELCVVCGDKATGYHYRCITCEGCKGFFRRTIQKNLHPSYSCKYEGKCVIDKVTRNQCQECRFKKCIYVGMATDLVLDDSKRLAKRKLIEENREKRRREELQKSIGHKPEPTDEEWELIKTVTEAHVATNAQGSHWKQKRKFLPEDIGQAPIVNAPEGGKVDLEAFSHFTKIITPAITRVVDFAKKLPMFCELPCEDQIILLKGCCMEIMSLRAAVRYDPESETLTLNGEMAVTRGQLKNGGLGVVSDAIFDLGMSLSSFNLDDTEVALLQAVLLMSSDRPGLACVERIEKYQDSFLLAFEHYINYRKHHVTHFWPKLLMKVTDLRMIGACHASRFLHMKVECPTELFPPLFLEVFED
In short: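 Agonist activity was read as beta-lactamase CCF4 fluorescence (405 ex, 460/530 em), scaled between DMSO (0%) and 10 nM T3 (100%), then Hill-fitted for EC50 and efficacy. HEK 293 TR-UAS-bla cells in 2% charcoal/dextran FBS medium were exposed 18 h at 37 C.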

[11] = qHTS assay for small molecule antagonists of retinoid X receptor alpha signaling (AID 588546); conditions: HEK293T RXRa-UAS-bla, beta-lactamase ratio, antagonist mode; measured here: W530 green channel, cytotoxicity proxy;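 also: cells stimulated with 9-cis-retinoic acid as agonist; % is scaled to controls: 0 for no effect and ±100 for the full control effect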
In short: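 Beta-lactamase reporter inhibition, read as CCF4 fluorescence ratio (ex 405, em 460/530 nm) after 2 h at RT. HEK293T UAS-bla cells, 2500/well, were stimulated with 9-cis-RA at 500 or 100 nM final alongside test compound for 18 h at 37 C.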

[12] = molecular target: Luciferin 4-monooxygenase (Photinus pyralis) (UniProt P08659); experiment: Biochemical firefly luciferase enzyme assay for NPC (AID 624030);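 also: purified P. pyralis luciferase at 10 nM with luciferin and ATP substrate; 0% = DMSO and -100% = full luciferase inhibition by PTC124 control; nearly all actives have a fitted effect of over 70% in size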
Luciferin 4-monooxygenase (Photinus pyralis), sequence (P08659 whole entry, looked up): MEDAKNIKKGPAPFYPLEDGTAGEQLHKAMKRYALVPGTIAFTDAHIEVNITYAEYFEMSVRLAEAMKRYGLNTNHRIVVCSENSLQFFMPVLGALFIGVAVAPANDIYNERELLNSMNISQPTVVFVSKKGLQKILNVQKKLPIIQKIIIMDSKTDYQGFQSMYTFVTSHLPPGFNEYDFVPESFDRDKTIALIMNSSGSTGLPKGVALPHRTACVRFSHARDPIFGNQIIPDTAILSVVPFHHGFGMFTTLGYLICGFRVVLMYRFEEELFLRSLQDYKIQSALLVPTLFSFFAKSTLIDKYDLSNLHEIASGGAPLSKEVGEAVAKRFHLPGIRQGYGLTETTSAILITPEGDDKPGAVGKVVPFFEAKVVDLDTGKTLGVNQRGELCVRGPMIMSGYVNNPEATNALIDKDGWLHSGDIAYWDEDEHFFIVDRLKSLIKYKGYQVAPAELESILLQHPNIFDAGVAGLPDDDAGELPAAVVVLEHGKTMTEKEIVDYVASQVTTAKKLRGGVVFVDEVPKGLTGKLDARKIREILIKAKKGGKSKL
In short: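 Purified P. pyralis luciferase at 10 nM in 50 mM Tris Acetate (final), luminescence read within 5 minutes of enzyme addition to compounds. Activity normalised to PTC124 versus DMSO; concentration-response curves classed by r2, magnitude and activity.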

[13] = qHTS assay for environmental chemicals that activate the Aryl hydrocarbon Receptor (AhR) signaling pathway (AID 651777); conditions: 1A2-DRE human hepatoma cells, luciferase, 24 h; activation: stronger effect = higher value; also: % of control where 0% means no effect; nearly all actives have a fitted effect of over 15% in size
In short: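 1A2-DRE human hepatoma reporter line; 1,200 cells/well; cmpd or DMSO 24 h, 37 C/5% CO2; One-Glo 30 min RT; luciferase lum.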

[14] = molecular target: Peroxisome proliferator-activated receptor alpha (Homo sapiens) (UniProt Q07869); experiment: qHTS assay for small molecule agonists of the peroxisome proliferator-activated receptor alpha (PPARalpha) signaling pathway (AID 651778); conditions: PathHunter PPARalpha complementation, chemiluminescence, 6 h; max response: stronger effect = higher value; also: % of control where 0% means no effect
Peroxisome proliferator-activated receptor alpha (Homo sapiens), sequence (Q07869 whole entry, looked up, the tested form may be a part): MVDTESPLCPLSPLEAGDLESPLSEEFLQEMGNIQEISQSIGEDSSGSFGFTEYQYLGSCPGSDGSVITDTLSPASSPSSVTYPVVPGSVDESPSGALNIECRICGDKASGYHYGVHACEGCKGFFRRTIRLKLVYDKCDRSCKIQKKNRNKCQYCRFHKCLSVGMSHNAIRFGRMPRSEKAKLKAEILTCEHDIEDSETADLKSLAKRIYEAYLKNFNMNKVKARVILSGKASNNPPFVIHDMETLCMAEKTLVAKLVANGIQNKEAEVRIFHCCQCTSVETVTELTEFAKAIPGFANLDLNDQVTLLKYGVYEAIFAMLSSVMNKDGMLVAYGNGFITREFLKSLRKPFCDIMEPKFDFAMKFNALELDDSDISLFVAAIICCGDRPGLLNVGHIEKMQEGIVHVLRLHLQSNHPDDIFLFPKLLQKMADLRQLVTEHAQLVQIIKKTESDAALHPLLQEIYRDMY
In short: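 Enzyme-fragment complementation assay in which ligand-bound PPARalpha translocates and forms an active enzyme that generates chemiluminescence. Cells were plated overnight, exposed to compound for 6 hr at 37 C, and then given detection reagent for 60 min at room temperature.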

[15] = qHTS assay for small molecule agonists of the antioxidant response element (ARE) signaling pathway measured by Nrf2-dependant transcriptional activity (AID 720636; active = well fitted curve in the direction sought with a large enough effect in the repeat runs; an effect the other way counts as inactive or inconclusive;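 also: HepG2 cells with an ARE-driven luciferase reporter; % of control where 0% means no effect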)
In short: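 Cells: ARE-luc HepG2 with Nrf2-responsive luciferase. Medium contained 1% dialyzed FBS. Compound exposure lasted 16 hr at 37 C and 5% CO2, followed by ONE-Glo luciferase detection.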

[16] = qHTS assay for cell viability of HEK293 cells (AID 743288); conditions: ATP luminescence (CellTiter-Glo), 18 h; max response: stronger effect = lower value; also: nearly all actives have a fitted effect of over 50% in size; also: potency is read from the fitted curve at half-maximal effect; as to max response: % is scaled to controls: 0 for no effect and ±100 for the full control effect
In short: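 Readout is luciferase-coupled ATP content (CellTiter-Glo luminescence, 30 min room temperature) as a measure of metabolically competent cells. Parental HEK293 cells were plated 5 h or more before compound addition, then treated 18 h at 37 C.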

[17] = qHTS profiling for inhibitors of Plasmodium falciparum proliferation (AID 504749);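 also: 0% = DMSO vehicle and full inhibition = artemisinin control; nearly all actives have a fitted effect of over 60% in size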; conditions: P. falciparum in erythrocytes, SYBR Green DNA, 72 h, at 28.7 µM (top of the series)
In short: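 Each compound contacts P. falciparum-infected red blood cells for 72 h at 37 C; lysis buffer (Tris, EDTA, saponin, Triton X, SYBR Green I) is added and fluorescence measured next morning; values normalized to controls.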

[18] = molecular target: Peroxisome proliferator-activated receptor gamma (Homo sapiens) (UniProt P37231); experiment: qHTS assay for small molecule agonists of peroxisome proliferator-activated receptor gamma signaling (AID 588536; active = well fitted curve in the direction sought with a large enough effect in the signal ratio, with a control signal flat, not every such curve was filed as active; the % refers to the signal ratio;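 also: 0% = DMSO basal wells and 100% = rosiglitazone at 2 µM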)
Peroxisome proliferator-activated receptor gamma (Homo sapiens), sequence (P37231 whole entry, looked up): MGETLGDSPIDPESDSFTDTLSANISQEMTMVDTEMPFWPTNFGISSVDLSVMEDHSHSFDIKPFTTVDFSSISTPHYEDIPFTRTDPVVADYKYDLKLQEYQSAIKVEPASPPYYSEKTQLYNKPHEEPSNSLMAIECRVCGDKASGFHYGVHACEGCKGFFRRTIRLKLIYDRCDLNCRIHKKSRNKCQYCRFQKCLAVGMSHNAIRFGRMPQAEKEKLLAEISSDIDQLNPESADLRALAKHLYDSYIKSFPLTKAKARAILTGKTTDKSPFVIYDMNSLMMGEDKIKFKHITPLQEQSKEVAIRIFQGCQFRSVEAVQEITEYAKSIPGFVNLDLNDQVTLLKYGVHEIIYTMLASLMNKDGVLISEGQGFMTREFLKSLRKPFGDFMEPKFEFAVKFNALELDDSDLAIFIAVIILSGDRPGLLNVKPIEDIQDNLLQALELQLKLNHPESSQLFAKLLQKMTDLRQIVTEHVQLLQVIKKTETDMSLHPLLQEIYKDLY
In short: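 This is an agonist-mode beta-lactamase reporter assay in HEK293 PPAR-gamma-UAS-bla cells with 1% charcoal/dextran FBS. Compound titrations ran 16 h at 37 C before CCF4 detection. EC50 and efficacy are Hill fits scaled to 2 uM rosiglitazone (100%) and DMSO basal.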

[19] = qHTS assay for cell viability of the p53RE-bla HCT-116 cell line (AID 743292); also: % is scaled to controls: 0 for no effect and ±100 for the full control effect; nearly all actives have a fitted effect of over 55% in size
In short: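 HCT-116 p53RE-bla cells seeded 4,000/well; 5 h at 37 C; compound (DMSO) added; 16 h at 37 C; CellTiter-Glo added, 30 min RT; luminescence read.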

CN(C)CCCOc1ccc(-c2ccc3ncc4c(c3c2)n(C2CCOCC2)c(=O)n4C)cn1
Potency [1]: inactive
Potency [2]: 3.01 µM (active)
Z-AUC ([2]; measured here: PEO1 parental Z-AUC): -1.35
Z-AUC ([2]; measured here: PEO4 Z-AUC): -1.31

CCc1cc2c(cc1CC)CC(NC[C@H](O)c1ccc(O)c3[nH]c(=O)ccc13)C2
Potency [1]: 10 µM (active)

COc1ccc(CNc2nc(N3CCC[C@H]3CO)ncc2C(=O)NCc2ncccn2)cc1Cl
Potency [1]: inactive

S=C1NC=NC2N=CNC12 (centres undefined)
Potency [3]: 0.22 µM (active)
Potency [4]: > 92 µM (inactive)
Potency [5]: 0.237 µM (active)
Potency [6]: inactive
Potency [7]: 0.501 µM (active)
Potency [8]: inactive
outcome [9]: inactive
outcome [10]: inactive
max response [11]: 4.27%
Potency [12]: inactive
activation [13]: -2.14% (inactive)
max response [14]: -7.07% (inactive)
Potency [15]: inactive
Potency [16]: 2.24 µM (active)
activity, negative = inhibition ([17]; parasite line A): -17.9% (inactive)
activity, negative = inhibition ([17]; parasite line B): -14.3% (inactive)

CCC(=O)OCC(=O)[C@]1(OC(=O)CC)[C@H](C)C[C@H]2[C@H]3[C@H]([C@@H](O)C[C@@]21C)[C@@]1(C)C=CC(=O)C=C1C[C@H]3Cl
Potency [1]: inactive

CN(CC(O)CO)C(=O)c1c(I)c(NC(=O)C(CO)CO)c(I)c(C(=O)N(C)CC(O)CO)c1I (centres undefined)
Potency [1]: inactive

CC(=O)NC(C=O)C(O)C(O)[C@H](O)CO (some centres undefined)
Potency [1]: inactive

NCCC[C@H](NC(=O)[C@@H]1CCCN1C(=O)[C@@H]1CSSC[C@H](N)C(=O)N[C@@H](Cc2ccc(O)cc2)C(=O)N[C@@H](Cc2ccccc2)C(=O)N[C@@H](CCC(N)=O)C(=O)N[C@@H](CC(N)=O)C(=O)N1)C(=O)NCC(N)=O
Potency [1]: 25.1 µM (active)

Cn1nnnc1SCC1=C(C(=O)O)N2C(=O)[C@H](NC(=O)C(O)c3ccccc3)C2SC1 (some centres undefined)
Potency [1]: 8.91 µM (active)

Cc1ccc(N)c([N+](=O)[O-])c1
Potency [3]: > 92 µM (inactive)
Potency [4]: > 92 µM (inactive)
Potency [5]: > 92 µM (inactive)
Potency [6]: inactive
activity change, negative = cytotoxicity [7]: 5.43% (inactive)
Potency [8]: inactive
outcome [9]: inactive
outcome [18]: inactive
outcome [10]: inactive
max response [11]: -10.8% and -10%
activation [13]: 2.83% (inactive) and 1.74% (inactive)
max response [14]: -6.83% (inactive) and -1.01% (inactive)
Potency [15]: inactive
max response [16]: -10.6% (inactive) and -7.86% (inactive)
Potency [19]: inactive

CCNC(=O)CCC/C=C\C[C@@H]1[C@@H](/C=C/[C@@H](O)CCc2ccccc2)[C@H](O)C[C@@H]1O
Potency [1]: inactive

CC(=O)OCC1=C(C(=O)O)N2C(=O)[C@@H](NC(=O)CC#N)[C@H]2SC1
Potency [1]: inactive
